Data as given in PMC5540273 (PLoS ONE, 2017).

Key:
Conditions in all cases: concentration: 1 μM,replicates: in singlicate; n = 1
PCTK2 = tested on: T1, PCTK2
T1 construct: gene CDK17

PCTK3 = tested on: T2, PCTK3
T2 construct: gene CDK18

PDGFRA = tested on: PDGFRA
PDGFRB = tested on: PDGFRB
PDPK1 = tested on: PDPK1
PFTAIRE2 = tested on: PFTAIRE2
PFTK1 = tested on: T3, PFTK1
T3 construct: gene CDK14

PHKG1 = tested on: PHKG1
PHKG2 = tested on: PHKG2
PIK3C2B = tested on: PIK3C2B
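Further: KINOMEscan kinase panel screen.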

Structure (SMILES) | %Inh (PCTK2) | %Inh (PCTK3) | %Inh (PDGFRA) | %Inh (PDGFRB) | %Inh (PDPK1) | %Inh (PFTAIRE2) | %Inh (PFTK1) | %Inh (PHKG1) | %Inh (PHKG2) | %Inh (PIK3C2B)
N#Cc1cccc(C(=O)NC2CCN(c3ccnc(Nc4ccc(F)cc4)n3)C2)c1 (stereo not drawn) [GSK1379708] | 0% | 0% | 0% | 23% | 13% | 2% | 11% | 0% | 0% | 0%
COC(=O)c1cccc(NC(=O)NC2CCN(c3ccnc(Nc4cc(OC)c(OC)c(OC)c4)n3)C2)c1 (stereo not drawn) [GSK1379767] | 24% | 0% | 6% | 65% | 0% | 0% | 20% | 10% | 2% | 0%
CC(=O)c1c(-c2ccncc2)[nH]c(-c2ccncc2)c1C [GW493036] | 0% | 54% | 0% | 7% | 0% | 0% | 26% | 0% | 0% | 0%
Cn1ccc2ncnc(Oc3ccc(NC(=O)Nc4cccc(C(F)(F)F)c4)c(Cl)c3)c21 | 0% | 8% | 98.6% | 100% | 0% | 3% | 10% | 0% | 3% | 0%
CCCC(=O)Nc1n[nH]c2ncccc12 [SB-601436] | 0% | 0% | 0% | 0% | 0% | 14% | 9% | 0% | 0% | 0%
Cn1ccc2ncnc(Oc3ccc(NC(=O)Nc4cnn(C(C)(C)C)c4)c(Cl)c3)c21 | 5% | 0% | 99.6% | 100% | 5% | 0% | 0% | 0% | 0% | 27%
CS(=O)(=O)Nc1ccc(-c2ccnc3[nH]ccc23)cc1 [GSK993273] | 0% | 0% | 1% | 61% | 0% | 16% | 16% | 2% | 13% | 0%
Cn1ccc2ncnc(Oc3ccc(NC(=O)Nc4cc(C(C)(C)C)on4)c(Cl)c3)c21 | 8% | 7% | 98.9% | 100% | 0% | 9% | 0% | 3% | 9% | 7%
CC(C)S(=O)(=O)N1CCN(Cc2ccc3c(c2)nc(NC(=O)c2ccsc2)n3C[C@H](O)c2ccccc2)CC1 [GW635815] | 0% | 4% | 0% | 38% | 4% | 19% | 0% | 64% | 43% | 0%
CN1CCN(CCNc2nc3cc(Oc4ccc(NC(=O)Nc5cc(C(F)(F)F)ccc5F)cc4)ccc3[nH]2)CC1.Cl.Cl [GW768504] | 0% | 0% | 84% | 99.6% | 0% | 37% | 18% | 0% | 0% | 14%
O=C(Nc1n[nH]c2cc(-c3ccco3)ccc12)C1CC1 [SB-737447] | 31% | 28% | 30% | 59% | 0% | 0% | 1% | 0% | 3% | 6%
Cn1ccc2ncnc(Oc3ccc(NC(=O)Nc4ccnc(C(F)(F)F)c4)c(Cl)c3)c21 | 0% | 0% | 97% | 100% | 0% | 5% | 0% | 24% | 8% | 0%
CCn1c(-c2nonc2N)nc2cncc(CNC3CCNCC3)c21.Cl [SB-747651] | 0% | 0% | 0% | 4% | 18% | 14% | 1% | 25% | 0% | 0%
Cl.c1ccc(Oc2ccc(Nc3ccnc4cc(-c5ccc(CN6CCNCC6)o5)ccc34)cc2)nc1 [GW567142] | 0% | 2% | 78% | 98.5% | 0% | 25% | 11% | 0% | 0% | 0%
Cc1ccn2nc(-c3ccc(F)cc3)c(-c3ccncc3)c2c1.Cl [GW457859] | 18% | 7% | 0% | 33% | 0% | 7% | 24% | 0% | 11% | 0%
O=C(NOCC1CC1)c1cc(Br)c(F)c(F)c1Nc1ccc(I)cc1Cl | 0% | 0% | 0% | 13% | 9% | 0% | 0% | 0% | 0% | 0%
O=C(Nc1ccc(Oc2ccc3nc(NC(=O)C4CC4)cn3n2)c(F)c1)c1cccn(-c2ccccc2)c1=O | 5% | 5% | 96.3% | 100% | 0% | 0% | 0% | 61% | 0% | 0%

Structure (SMILES) | %Inh (PCTK2) | %Inh (PCTK3) | %Inh (PDGFRA) | %Inh (PDGFRB) | %Inh (PDPK1) | %Inh (PFTAIRE2) | %Inh (PFTK1) | %Inh (PHKG1) | %Inh (PHKG2) | %Inh (PIK3C2B)
Cc1cccc2c(-c3ccncc3)c(-c3ccc(F)cc3)nn12.Cl [GW461487] | 0% | 0% | 0% | 14% | 0% | 9% | 11% | 0% | 0% | 0%
CN(c1ccccc1CNc1nc(Nc2ccc3c(c2)CC(=O)N3)ncc1C(F)(F)F)S(C)(=O)=O | 49% | 4% | 3% | 83% | 34% | 35% | 8% | 35% | 25% | 0%
COC(=O)Nc1nc2cc(Oc3ccc(NC(=O)Nc4cc(C(F)(F)F)ccc4Cl)cc3)ccc2[nH]1.Cl [GW697465] | 11% | 26% | 86% | 100% | 0% | 80% | 39% | 1% | 0% | 0%
Cn1cc(-c2cccc3c(N)c(C(N)=O)nnc23)cn1 | 2% | 5% | 12% | 10% | 2% | 6% | 0% | 10% | 0% | 0%
COc1cc2ncn(-c3cc(OCC4CCCCC4)c(C(N)=O)s3)c2cc1OC [GSK204559] | 0% | 21% | 2% | 66% | 17% | 34% | 24% | 4% | 18% | 0%
Cc1n[nH]c2cc(Nc3ccnc(Nc4cccc(CN5CCOCC5)c4)n3)ccc12 [GW682569] | 12% | 8% | 75% | 95.4% | 0% | 7% | 20% | 0% | 0% | 0%
OCCn1cc(-c2cnc3nnn(Cc4ccc5ncccc5c4)c3n2)cn1 | 0% | 0% | 0% | 0% | 0% | 0% | 0% | 5% | 0% | 0%
COc1cc2nccc(Nc3ccc(Oc4ccccc4)cc3)c2cc1OC.Cl [GI261656] | 0% | 0% | 77% | 92% | 0% | 5% | 9% | 0% | 6% | 0%
Cn1ccc2ncnc(Oc3ccc(NC(=O)Nc4cccc(C(F)(F)F)c4)c(F)c3)c21 | 17% | 1% | 99.1% | 100% | 17% | 0% | 0% | 18% | 0% | 0%
CC(C)c1nc(-c2cccc(NS(=O)(=O)c3ccccc3)c2)c(-c2ccnc(Nc3ccc4c(c3)CN(C)CC4)n2)s1 [GSK1649598] | 100% | 100% | 91.2% | 100% | 0% | 85% | 78% | 0% | 45% | 20%
C[C@@H](Oc1cc(-n2cnc3cc(-c4cnn(C)c4)ccc32)sc1C(N)=O)c1ccccc1Cl [GSK580432] | 0% | 19% | 84% | 99.8% | 75% | 7% | 7% | 0% | 47% | 0%
Cc1ccc(CC(=O)N2CCc3cc(-c4cn(C)c5ncnc(N)c45)ccc32)cc1 [GSK2634758] | 0% | 0% | 39% | 96.4% | 57% | 9% | 17% | 0% | 0% | 40%
Cl.Cl.NC[C@H](CC1CCCCC1)NC(=O)c1ccc(-c2ccnc3[nH]ccc23)s1 [GSK1581428] | 0% | 0% | 80% | 97.3% | 18% | 32% | 31% | 36% | 13% | 0%
O=C1NCCc2[nH]c(-c3ccncc3)cc21 | 0% | 1% | 27% | 17% | 0% | 0% | 0% | 0% | 14% | 21%
O=c1[nH]cc(-c2ccc(O)cc2)c2sc(-c3ccncc3)cc12 [GSK1033723] | 12% | 17% | 0% | 18% | 0% | 11% | 18% | 7% | 22% | 0%
FC(F)(F)c1cc(Br)cc(Nc2nccc(-c3cnn4ncccc34)n2)c1 [GW810578] | 21% | 31% | 64% | 98.4% | 5% | 0% | 14% | 16% | 0% | 0%
